Where “and” joins values, the source holds several entries; their conditions need not be identical. Equal values may be shown once. Results filed as inconclusive are left out. More than one record can exist for a structure, and the calls need not agree. Calls of active or inactive are those of the source. Unless noted, calls come from the whole dose curve; as a rule, active = well fitted curve in the direction sought with a large enough effect in the repeat runs; inconclusive = weak or mixed curves; inactive = no such curve, though single readings can be large; an effect the other way counts as inactive or inconclusive.
What was measured:
[1] = qHTS assay to identify small molecule agonists of the hypoxia (HIF-1) signaling pathway - cell viability counter screen (AID 1224844; calls by dose curve; note: nearly all actives have a fitted effect of over 50% in size; note: potency is the fitted concentration of half-maximal effect)
Method in brief: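 In this counter screen, HRE-bla ME-180 cell viability after 17 hrs of compound exposure at 37C was read by CellTiter-Glo luminescence, multiplexed with the beta-lactamase reporter measurement.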

[2] = qHTS assay to identify small molecule agonists of H2AX (AID 1224845; active = well fitted activation curve with a large enough effect in the signal ratio in the repeat runs, not every such curve was filed as active; the % refers to the signal ratio)
Method in brief: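 Phospho-H2AX Ser139 measured by HTRF (ex 320 nm; em 665 and 620 nm) after 24 hr antibody incubation. Compounds, 15 concentrations, 0.76% DMSO, were applied to CHO-K1 cells for 3hr at 37C before lysis.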

[3] = qHTS assay to identify small molecule agonists of H2AX - cell viability counter screen (AID 1224847; calls by dose curve; note: nearly all actives have a fitted effect of over 30% in size; note: potency is the fitted concentration of half-maximal effect)
Method in brief: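 Read-out: CellTiter-Glo luminescence, 30 min RT. Cells: wild-type CHO-K1, 1000/well, 10% FBS, plated overnight at 37C. Treatment: 15 concentrations, 3 hr, 37C, 0.76% DMSO.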

[4] = qHTS RealTime-Glo MT Cell Viability Assay in HepG2 cells - 24 hour (AID 1224867); note: nearly all actives have a fitted effect of over 50% in size; note: potency is the fitted concentration of half-maximal effect
Method in brief: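 Real-time, nonlytic viability: 600 HepG2 cells/well mixed with NanoLuc enzyme plus prosubstrate; 5 h settle, compound (DMSO) added by pintool; luminescence monitored over 40 h at 37 C.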

[5] = qHTS RealTime-Glo MT Cell Viability Assay in HEK293 cells - 32 hour (AID 1224868); note: nearly all actives have a fitted effect of over 50% in size; note: potency is the fitted concentration of half-maximal effect
Method in brief: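 Cells + reagent dispensed (600 cells/well, HEK293) → 5 h at 37 C/5% CO2 → 23 nL compound in DMSO pinned → 40 h at 37 C → luminescence read at 0, 8, 16, 24, 32, 40 h.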

[6] = A CellTox Green Cytotoxicity Assay to monitor cytotoxicity in HEK293 cells - 0 hour (AID 1224869); note: nearly all actives have a fitted effect of over 50% in size
Method in brief: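 Real-time, in one plate: 600 HEK293 cells/well with dead-cell DNA dye, pinned compound after 5 h, 37 C incubation over 40 h; viable cells give no appreciable fluorescence.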

[7] = qHTS RealTime-Glo MT Cell Viability Assay in HepG2 cells - 40 hour (AID 1224870); note: nearly all actives have a fitted effect of over 50% in size; note: potency is the fitted concentration of half-maximal effect
Method in brief: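 Real-time viability: cells seeded at 600 per well together with NanoLuc and cell-permeant prosubstrate, compounds added after 5 h incubation. Luminescence tracked at 0, 8, 16, 24, 32 and 40 h of exposure.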

[8] = qHTS assay to identify small molecule agonists of the hypoxia (HIF-1) signaling pathway (AID 1224846; active = well fitted activation curve with a large enough effect in the signal ratio in the repeat runs, not every such curve was filed as active; the % refers to the signal ratio)
Method in brief: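 ME-180 HRE-bla reporter cells; compounds in DMSO, 17 h at 37C; read-out beta-lactamase via CCF4-AM FRET.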

[9] = qHTS assay to identify small molecule antagonists of the estrogen related receptor (ERR) signaling pathway from Tox21 library (AID 1224848); note: nearly all actives have a fitted effect of over 50% in size; note: potency is the fitted concentration of half-maximal effect
Method in brief: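 Luciferase luminescence (ONE-Glo, 30 min room temperature) was the read-out. Cells of the NTP-supplied ERR line, 2,000 per well, were given 6 h at 37 C before compound addition in DMSO and 18 h exposure at 37 C.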

[10] = qHTS assay to identify small molecule agonists of the estrogen related receptor (ERR) signaling pathway from Tox21 library (AID 1224849; calls by dose curve; note: nearly all actives have a fitted effect of over 15% in size); details: ERR reporter cell line, ONE-Glo luciferase, 18 h
Method in brief: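 Luciferase activity in ERR pathway reporter cells served as the agonist readout; exposure lasted 18 h at 37 C, with ONE-Glo detection after 30 min at room temperature.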
% is set by controls: 0 for no effect and ±100 for the full control effect.

C=C[C@H]1CN2CC[C@H]1C[C@@H]2[C@@H](O)c1ccnc2ccc(OC)cc12
inactive: Potency [1] | Potency [2] | Potency [3] | Potency [4] | Potency [6] | Potency [7]
active: Potency [5] 48.2 µM

CC(=O)OC(C)C
inactive: Potency [1] | Potency [2] | outcome [8] | Potency [3] | Potency [4] | Potency [5] | Potency [6] | Potency [7]

C=CCCCCCCCCCC
inactive: Potency [1] | Potency [2] | outcome [8] | Potency [3] | Potency [4] | Potency [5] | Potency [6] | Potency [7]

ClC/C=C/CCl
inactive: Potency [1] | outcome [8] | Potency [3] | Potency [9] | activity change, positive = activation ([10]; at 92.4 µM (top of the series)) -1.09% and 0.131% | Potency [4] | Potency [5] | Potency [6] | Potency [7]

COC(=O)C(C)Oc1ccc(Oc2ncc(C(F)(F)F)cc2Cl)cc1 (stereo not given)
active: Potency [9] 39.1 µM
inactive: Potency [1] | outcome [8] | Potency [3] | activity change, positive = activation ([10]; at 92.4 µM (top of the series)) -47.3% and -26.9% | Potency [4] | Potency [5] | Potency [6] | Potency [7]

CC1=CC(C)(C)Nc2ccccc21
inactive: Potency [1] | outcome [8] | Potency [3] | Potency [9] | activity change, positive = activation ([10]; at 92.4 µM (top of the series)) 1.56% and -18.3% | Potency [4] | Potency [5] | Potency [6] | Potency [7]

CC(=O)O[C@]1(C(C)=O)CC[C@H]2[C@@H]3C=C(C)C4=CC(=O)CC[C@]4(C)[C@H]3CC[C@@]21C
active: Potency [9] 21.7 µM and 26.6 µM | Potency [5] 17.4 µM
inactive: Potency [1] | Potency [2] | Potency [3] | activity change, positive = activation ([10]; at 42.5 µM (top of the series)) -37.5% | activity change, positive = activation ([10]; at 92.4 µM (top of the series)) -63.2% | Potency [4] | Potency [6]

CCc1cccc2c3c([nH]c12)C(CC)(CC(=O)O)OCC3 (stereo not given)
inactive: Potency [1] | Potency [2] | Potency [3] | Potency [4] | Potency [5] | Potency [6] | Potency [7]

CCCCCC1C(=O)CCC1CC(=O)OC (stereo not given)
inactive: Potency [1] | outcome [8] | Potency [3] | Potency [9] | activity change, positive = activation ([10]; at 92.4 µM (top of the series)) 0.33% and 0.3% | Potency [4] | Potency [5] | Potency [6] | Potency [7]

O=C(O)c1ccc(O)cc1
inactive: Potency [1] | outcome [8] | Potency [3] | Potency [9] | activity change, positive = activation ([10]; at 92.4 µM (top of the series)) 9.49% | Potency [4] | Potency [5] | Potency [6] | Potency [7]

CCCCCCCCCCCCO
inactive: Potency [1] | Potency [2] | outcome [8] | Potency [3] | Potency [4] | Potency [5] | Potency [6] | Potency [7]

OC[C@H]1O[C@@H]2O[C@H]3[C@H](O)[C@@H](O)[C@@H](O[C@H]4[C@H](O)[C@@H](O)[C@@H](O[C@H]5[C@H](O)[C@@H](O)[C@@H](O[C@H]6[C@H](O)[C@@H](O)[C@@H](O[C@H]7[C@H](O)[C@@H](O)[C@@H](O[C@H]1[C@H](O)[C@H]2O)O[C@@H]7CO)O[C@@H]6CO)O[C@@H]5CO)O[C@@H]4CO)O[C@@H]3CO
inactive: Potency [1] | Potency [2] | outcome [8] | Potency [3] | Potency [4] | Potency [5] | Potency [6] | Potency [7]

Nc1ccc2c(c1)C(=O)c1ccccc1C2=O
inactive: Potency [1] | Potency [2] | outcome [8] | Potency [4] | Potency [5] | Potency [6] | Potency [7]
98.9 µM (active) and inactive: Potency [3]

O=Cc1ccccc1C=O
38.9 µM (active) and inactive: Potency [7]
inactive: Potency [1] | Potency [2] | outcome [8] | Potency [3] | Potency [4] | Potency [5] | Potency [6]

C=CCNCC=C
inactive: Potency [1] | Potency [2] | outcome [8] | Potency [3] | Potency [4] | Potency [5] | Potency [6] | Potency [7]

O=C(O)CCCC(=O)O
inactive: Potency [1] | Potency [2] | outcome [8] | Potency [3] | Potency [4] | Potency [5] | Potency [6] | Potency [7]

Cc1ccc(C(C)(C)C)cc1
inactive: Potency [1] | Potency [2] | outcome [8] | Potency [3] | Potency [4] | Potency [5] | Potency [6] | Potency [7]

CCC/C=C/C=O
inactive: Potency [1] | Potency [2] | outcome [8] | Potency [3] | Potency [4] | Potency [5] | Potency [6] | Potency [7]

CCCCCCCC/C=C\CCCCCCCC(=O)O
inactive: Potency [1] | Potency [2] | Potency [3] | Potency [4] | Potency [5] | Potency [6]

C=CC(C)(O)CCC=C(C)C (stereo not given)
inactive: Potency [1] | Potency [2] | outcome [8] | Potency [3] | Potency [4] | Potency [5] | Potency [6] | Potency [7]

OC[C@@H](O)[C@@H](O[C@@H]1O[C@H](CO)[C@H](O)[C@H](O)[C@H]1O)[C@H](O)[C@@H](O)CO
inactive: Potency [1] | outcome [8] | Potency [3] | Potency [9] | activity change, positive = activation ([10]; at 42.5 µM (top of the series)) 4.37% | activity change, positive = activation ([10]; at 92.4 µM (top of the series)) 5.88% | Potency [4] | Potency [5] | Potency [6] | Potency [7]

C=CC(=O)OCCCC
inactive: Potency [1] | outcome [8] | Potency [3] | Potency [9] | activity change, positive = activation ([10]; at 92.4 µM (top of the series)) 7.41% and 1.06% | Potency [4] | Potency [5] | Potency [6] | Potency [7]

C/C=C/C(=O)N(CC)c1ccccc1C
inactive: Potency [1] | Potency [2] | Potency [3] | Potency [9] | activity change, positive = activation ([10]; at 42.5 µM (top of the series)) 9.15% | activity change, positive = activation ([10]; at 92.4 µM (top of the series)) -2.58% | Potency [4] | Potency [5] | Potency [6] | Potency [7]

O=C(CCCN1CCC(O)(c2ccc(Cl)cc2)CC1)c1ccc(F)cc1
inactive: Potency [1] | Potency [2] | Potency [3] | Potency [6]
49 µM (active) and inactive: Potency [4]
active: Potency [5] 17.4 µM and 8.49 µM

Cc1cccc(Nc2ccccc2C(=O)O)c1C
inactive: Potency [1] | Potency [2] | Potency [3] | Potency [4] | Potency [5] | Potency [6] | Potency [7]

C=CCOC(=O)C(=C)C
inactive: Potency [1] | outcome [8] | Potency [3] | Potency [9] | activity change, positive = activation ([10]; at 92.4 µM (top of the series)) -1.6% and 1.74% | Potency [4] | Potency [5] | Potency [6] | Potency [7]

CC(C)[N+](C)(CCOC(=O)C1c2ccccc2Oc2ccccc21)C(C)C
inactive: Potency [1] | Potency [2] | Potency [3] | Potency [4] | Potency [5] | Potency [6] | Potency [7]

COc1ccc(C(=O)c2ccccc2O)c(O)c1
inactive: Potency [1] | Potency [2] | outcome [8] | Potency [9] | activity change, positive = activation ([10]; at 42.5 µM (top of the series)) -1.96% | activity change, positive = activation ([10]; at 92.4 µM (top of the series)) -27.1% | Potency [4] | Potency [5] | Potency [6]

CC(=O)[C@H]1CC[C@H]2[C@@H]3CC=C4C[C@@H](O)CC[C@]4(C)[C@H]3CC[C@]12C
inactive: Potency [1] | outcome [8] | Potency [3] | Potency [9] | activity change, positive = activation ([10]; at 42.5 µM (top of the series)) -14.3% | activity change, positive = activation ([10]; at 92.4 µM (top of the series)) -23.4% | Potency [4] | Potency [5] | Potency [6] | Potency [7]

NCCS(=O)(=O)O
inactive: Potency [1] | Potency [2] | Potency [3] | Potency [4] | Potency [5] | Potency [6] | Potency [7]

COCCOCCOCCO
inactive: Potency [1] | outcome [8] | Potency [3] | Potency [9] | activity change, positive = activation ([10]; at 92.4 µM (top of the series)) 3.34% and 5.65% | Potency [4] | Potency [5] | Potency [6] | Potency [7]

CC(C)(Oc1ccc(Cl)cc1)C(=O)O
inactive: Potency [1] | Potency [2] | Potency [3] | Potency [4] | Potency [5] | Potency [6] | Potency [7]

CCOC(=O)C(C)Oc1ccc(Oc2cnc3cc(Cl)ccc3n2)cc1 (stereo not given)
inactive: Potency [1] | Potency [2] | outcome [8] | Potency [4] | Potency [6]
active: Potency [5] 39.9 µM

C1CN(SSN2CCOCC2)CCO1
inactive: outcome [8] | Potency [3] | activity change, positive = activation ([10]; at 92.4 µM (top of the series)) -55.6% and -54.1% | Potency [4] | Potency [5] | Potency [6]
active: Potency [1] 54.4 µM | Potency [9] 60.5 µM and 61.1 µM

C[N+](C)(C)CCO
inactive: Potency [1] | Potency [2] | Potency [3] | Potency [4] | Potency [5] | Potency [6] | Potency [7]

C[C@]12CC[C@@H]3c4ccc(O)cc4CC[C@H]3[C@@H]1CC[C@@H]2O
inactive: Potency [1] | Potency [2] | Potency [3] | activity change, positive = activation ([10]; at 92.4 µM (top of the series)) -53.8% and -42.2% | Potency [4] | Potency [6] | Potency [7]
active: Potency [9] 27.3 µM and 34.4 µM | Potency [5] 17.3 µM and 21.9 µM

CCC(=O)O[C@H]1[C@H](O[C@@H]2[C@@H](C)[C@H](O[C@H]3C[C@@](C)(OC)[C@@H](O)[C@H](C)O3)[C@@H](C)C(=O)O[C@H](CC)[C@@](C)(O)[C@H](O)[C@@H](C)C(=O)[C@H](C)C[C@@]2(C)O)O[C@H](C)C[C@@H]1N(C)C
inactive: Potency [2] | outcome [8] | Potency [3] | Potency [4] | Potency [5] | Potency [6] | Potency [7]
25.8 µM (active) and inactive: Potency [1]

Reference: PubChem BioAssay (Tox21)
